Laboratory results: the supplement of paper PMC6555819

Tests used:
Assay in all cases: PBM binding z-score (relative to random genomic background probes); higher = stronger binding; sequences stand for … in GC…GCGATTGACAGCGTAGAATGAAGG
[1] = tested on: PPARg:RXRa DBDmut IVT, anti-RXR (DBD mutation: RXRa K156A/R161A, NR concentration 270 nM, RXRa partner concentration 90 nM)
How it was run: (§1)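 Each nuclear receptor dimer, without ligand, was incubated for 1 h on custom Agilent 4×180K protein-binding microarrays. Binding was detected with antibodies against each partner (one per run), and scanned fluorescence was regression-normalized. The binding z-scores are referenced to random human genomic background probes.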

[2] = tested on: PPARg:RXRa IVT, anti-PPARg (NR concentration 270 nM, RXRa partner concentration 90 nM)
How it was run: as §1

[3] = tested on: PPARg DBDmut:RXRa IVT, anti-PPARg (DBD mutation: PPARg1 K132A/R137A, NR concentration 270 nM, RXRa partner concentration 90 nM)
How it was run: as §1

[4] = tested on: PPARg DBDmut IVT, anti-PPARg (DBD mutation: PPARg1 K132A/R137A, NR concentration 270 nM)
How it was run: as §1

[5] = tested on: PPARg homodimer (NR concentration 180 nM)
How it was run: as §1

[6] = tested on: PXR:RXRa (NR concentration 270 nM, RXRa partner concentration 90 nM)
How it was run: as §1

[7] = tested on: PXR homodimer (NR concentration 270 nM)
How it was run: as §1

[8] = tested on: RARa:RXR (NR concentration 270 nM, RXRa partner concentration 90 nM)
How it was run: as §1

[9] = tested on: RARa homodimer (NR concentration 270 nM)
How it was run: as §1

[10] = tested on: RARb:RXRa (NR concentration 270 nM, RXRa partner concentration 90 nM)
How it was run: as §1

[11] = tested on: RARb homodimer (NR concentration 270 nM)
How it was run: as §1

[12] = tested on: RARg:RXRa (NR concentration 270 nM, RXRa partner concentration 90 nM)
How it was run: as §1

[13] = tested on: RARg homodimer (NR concentration 270 nM)
How it was run: as §1

[14] = tested on: RXRa DBDmut IVT, anti-RXR (DBD mutation: RXRa K156A/R161A, NR concentration 90 nM)
How it was run: as §1

[15] = tested on: RXRa homodimer (NR concentration 180 nM)
How it was run: as §1

[16] = tested on: THRa:RXRa (NR concentration 90 nM, RXRa partner concentration 90 nM)
How it was run: as §1

[17] = tested on: THRa homodimer (NR concentration 90 nM)
How it was run: as §1

[18] = tested on: VDR:RXRa (NR concentration 270 nM, RXRa partner concentration 90 nM)
How it was run: as §1

[19] = tested on: VDR homodimer (NR concentration 270 nM)
How it was run: as §1

Sequence	PBM binding z-score [1]	PBM binding z-score [2]	PBM binding z-score [3]	PBM binding z-score [4]	PBM binding z-score [5]	PBM binding z-score [6]	PBM binding z-score [7]	PBM binding z-score [8]	PBM binding z-score [9]	PBM binding z-score [10]	PBM binding z-score [11]	PBM binding z-score [12]	PBM binding z-score [13]	PBM binding z-score [14]	PBM binding z-score [15]	PBM binding z-score [16]	PBM binding z-score [17]	PBM binding z-score [18]	PBM binding z-score [19]
CAAACTAGGTCACCTGAAGGTCAAAGTCCGCATG	8.35	8.25	1.4	0.822	7.4	5.61	2.75	7.1	2.19	5.14	5.57	8.05	7.61	2.29	6.63	4.16	2.96	5.59	3.86
TTACCAAGGTGAAGGTCGTTGATCCCTCTGTAGA	1.59	3.45	1.02	-0.236	0.792	1.48	0.114	1.76	-0.599	2.28	1.7	1.29	1.32	0.0227	1.7	2.34	1.1	1.24	1.15
ATCTCTAGGTACAGTTCAGTGAAAGATCGATAGA	0.631	0.726	1.18	1.5	0.523	0.814	0.988	0.458	1.24	0.918	0.899	0.55	0.987	1.95	0.449	0.634	0.0799	1.12	1.77
CGTCAAAGTTGAAGGTAACGTAACAGAAAGCAGC	0.274	0.441	0.243	0.266	0.228	0.242	-0.121	0.656	0.1	1.64	0.588	0.945	1.11	0.128	0.848	0.402	-0.078	-0.0741	-0.0561
GATAGAGGGTCAGCTAGAGGCCAGAGTATGGAAA	1.62	2.24	-0.25	-0.22	1.64	2.44	-0.0848	3.7	0.224	3.85	3.28	6.38	4.5	0.579	3.71	2.39	-0.103	2.45	0.387
CCGACTGGGGCATAAGGATACCATAAGCCAGCCC	2.56	1.93	-0.873	-1.29	-0.477	-0.797	-0.877	-0.463	0.0261	0.0537	-0.129	-0.00817	0.301	-0.682	0.0556	0.92	0.5	-0.657	-0.401
TCCAGTAGGTTAGGGGCATTCAGAATGGCGTCGA	3.35	2.67	-0.472	0.307	1.01	0.69	0.251	0.878	-0.317	1.22	0.983	0.561	0.313	1.16	1.06	0.915	0.179	0.702	0.877
TCTCCTAGGTCAGTTGGTCAGCTAACGAGCTGCC	2.85	3.32	1.43	0.66	1.05	0.732	-0.3	0.918	0.238	3.52	2.95	3.2	3.85	1.16	1.38	1.79	0.747	0.839	0.116
CTACCAAGGTGAACAAGGTCTTTGATTACTATTC	2.51	2.75	0.785	0.293	0.597	0.752	0.0854	0.973	0.482	1.72	1.24	0.878	0.946	0.886	0.789	2.52	1.42	3.6	0.414
GGTACGAGGGCAAGTTGATAGCAGAGTTTGATGG	2.1	1.59	-0.734	-1	0.42	1.06	0.796	0.502	0.101	2.75	1.72	1.74	2.47	2.31	0.941	1.39	0.219	1.11	2.1
CCTAGCAGGCCAATCTGGGTTACTCAAGGCTTGA	3.14	3.29	-0.813	-1.24	-0.705	-0.391	-0.895	-0.308	-0.89	0.268	0.0666	-0.247	-0.0907	-0.131	-0.48	1.61	-0.596	-0.43	-0.739
ACTATTAGTTGAGACAAGGGCAACCGATAGGTTG	-0.102	0.38	0.684	0.362	1.21	0.594	0.47	0.553	0.821	1.17	1.01	0.568	0.799	0.0242	0.407	1.96	-0.191	0.191	0.496
TGTCAAAGTTCAAAGGAAACGTAAGTATCCACAC	-0.506	3.75	1.36	1.26	2.31	4.33	1.78	3.21	1.06	4.95	3.37	5.07	5.18	3.95	4.12	1.62	-0.452	3.86	3.4
TCTTGTAGATAAGCAGGTTAAGAAAGCTGGCCAA	1.32	0.184	0.000724	-0.186	0.0505	0.206	-0.278	0.402	0.154	0.0488	-0.166	-0.153	-0.231	0.319	0.245	0.129	-0.622	0.177	-0.0851
CCTCGGAGGACAGAAGATCAGAGCTGTCCGCTTT	-0.304	-0.633	-2.13	-1.48	-0.0483	-0.636	-0.786	-0.512	-0.276	0.386	-0.501	-0.0315	0.0841	-0.174	-0.41	-0.0672	-0.73	-0.618	-0.8
